104 compounds from PubChem BioAssay AID1259343 (VanderVen Lab, College of Veterinary Medicine, Cornell …, 2017) can be followed below.

Out of some 6,200 compounds screened, about 2,900 (47%) were called active. So high a share suggests a set chosen from earlier hits. The list shows a part of the results. A number with no mark means an inactive call. No stated cut-off is given here; in the data, active means inhibition above about 50%; inactive means the rest.

The nature of this assay: Mycobacterium tuberculosis growth inhibition, primary screen (AID 1259343). Conditions: inhibition: at 10 µM, hits give high values; outcome: 10 uM.
On to `CCOc1cc(C)ccc1NC(=O)CN1Cc2ccccc2C1`, for which the inhibition (commonly the relative decrease from the control value, in per cent) was 14.2%. Regarding `Cc1cccc(-c2ccc(NC(=O)C3CCN(C(=O)c4cnsn4)CC3)cc2)c1`, the inhibition was 91.7% (active).

Regarding `Cc1ccccc1Cn1nc(-c2ccccc2)ccc1=O`, the inhibition is -7.28%. The result for `CCOC(=O)N1CCN(C(=O)c2cc(COc3ccc(C)c(C)c3)on2)CC1` reads 74.9% (active). The result for `CC(=NNC(=S)NC1CCCCC1)c1cccs1` reads -36.2%; that for `C/C(Cl)=C\COc1cc(C)nc2ccc(Br)cc12`, 99.8% (active).

Take `CCc1ccc(-c2ccc(=O)n(Cc3ccccc3C)n2)cc1`: the inhibition was 14.8%.

With `CSC(c1ccc(O)cc1)=[N+]1CCOCC1`, the inhibition is 99.3% (active). The result for `O=C(Cc1cc(-c2cc3ccccc3o2)on1)Nc1cccc(F)c1` reads 38.6%.

On to `Nc1cc(F)c(N2CC3CCC2C3)cc1C(=O)O` (centres undefined), for which the inhibition was 36.3%.

Take `CCc1nc2c(c(=O)c3ccccc3n2C)c(=O)n1CCc1ccccc1`: the inhibition is -31.8%. The result for `Fc1cc(F)cc(-c2cncc(COc3ccc(F)cc3F)c2)c1` reads 59.7% (active). As for `CCCCNC(=O)CSc1nnc(-c2ccc(OCC)cc2)o1`, the inhibition is 81.2% (active). For the compound `c1ccc2oc(N3CCN(Cc4ccc(C5CCCO5)s4)CC3)nc2c1` (centres undefined), the inhibition is 90.8% (active).

`Clc1cc2c(c(CSc3nnc(-c4ccco4)o3)c1)OCOC2`: the inhibition is 86.3% (active).

Regarding `Cc1ccc(OCc2cc(C(=O)N3CCCC3c3nc4ccccc4s3)no2)cn1` (centres undefined), the inhibition was 81.4% (active). With `O=C(Cc1ccsc1)N1CCN(Cc2cccc(-c3noc(-c4ccccc4)n3)c2)CC1` the figure was 25.5%; with `CC1CCCC(C)C1NC(=O)Nc1nncc(-c2ccccc2)n1` (centres undefined), 21.4%; with `Cn1nnnc1SCc1nc(-c2cccc(C(F)(F)F)c2)no1`, -6.38%. For `COC(=O)C1=C(O)C(C(=O)OC)C(c2cccs2)C(C#N)(C#N)C1c1cccs1` (centres undefined), the inhibition was 4.02%. The result for `CSCCCNC(=S)Nc1ccc(N2CCOCC2)cc1` reads 20.7%; that for `COc1ccc(Cl)cc1C(=O)Nc1cc(-c2cccs2)nn1-c1nc(C)cc(=O)[nH]1`, 96.4% (active); that for `Nc1nc2ccc(Oc3ccc4nc(N)sc4c3)cc2s1`, 21%. Take `Cc1ccc(C(=O)N2CCCN(C(=O)OC(C)(C)C)CC2)cc1S(C)(=O)=O`: the inhibition was 74.7% (active).

With `O=c1c(Cl)c(Cl)cnn1-c1ccc(N2CCOC(c3ccccc3)C2)c(Cl)c1` (centres undefined), the inhibition is 16.1%.

As for `COc1ccc(C(=O)N(C)c2nnc(C34CC5CC(CC(C5)C3)C4)s2)c(OC)c1`, the inhibition is 29.9%.

As for `CC(C)c1ccc(C#N)c(SC2CC(=O)N(c3ccc(Br)cc3)C2=O)n1` (centres undefined), the inhibition is 10.7%. With `O=C(NC1CCCC1)c1ccc(Br)o1` the figure was -20.8%; with `O=C1CC(c2ccc3c(c2)OCCO3)Oc2ccc(Br)cc21` (centres undefined), “inactive”. In the case of `Cc1[nH]n2c(=O)cc(C(C)(C)C)nc2c1-c1ccc(Cl)cc1`, the inhibition is 101% (active).

For the compound `O=C1N(c2ccc(Cl)cc2)C(c2ccc3c(c2)OCO3)C1(F)F` (centres undefined), the inhibition was 78.8% (active).

Turning to `CC(C)(Cc1ccc2ccccc2c1)NC[C@@H](O)COc1cccc(Cl)c1C#N`, the inhibition was 87.4% (active). For the compound `O=S(=O)(Nc1cc2c(cc1Cl)OCO2)c1ccc(Cl)s1`, the inhibition was 101% (active). As for `OCCc1ccc(-c2noc(C3CCC3)n2)cc1`, the inhibition was 40.7%. The result for `O=C(CCCn1c(=O)oc2ccccc21)Nc1cccc(-c2ccsc2)c1` reads 34.8%; that for `C=CCn1cnnc1SCC(=O)Nc1ccc(Br)c(C)c1`, 101% (active); that for `CC1CCC(N(C(=O)Nc2nccs2)C2CC2)CC1` (centres undefined), 53.1% (active). The result for `CNC(=S)Nc1ccc(Nc2ccccc2OC)cc1` reads 72.1% (active); that for `CCOC(=O)CSc1nnc(Nc2ccc(C)cc2)s1`, -19.5%; that for `COc1ccc(CC(=O)N2CCC(c3nc(-c4ccc(C(F)(F)F)cc4)no3)CC2)cc1`, 76.9% (active).

Turning to `COc1ccc(-c2nc(CNc3ccc(C)c(F)c3)no2)cc1`, the inhibition is 91.5% (active). The result for `CC(C)Oc1ccc(NC(=O)Cc2cccs2)cc1Cl` reads 38%; that for `Cc1ccc(F)cc1NC(=O)N1CCN(CCCOC(c2ccc(Cl)cc2)c2ccc(Cl)cc2)CC1`, 6.69%.

Turning to `Fc1cccc(CN2CCN(Cc3ccc(-c4ccccc4)nc3)CC2)c1`, the inhibition is 27.7%.

Consider `CCCCCCOc1ccc(C(=O)NNS(=O)(=O)c2ccc(C(=O)OC)cc2)cc1`, for which the inhibition was 94.8% (active). For `Cc1nn(-c2ccccc2)c2[nH]cc(C(=O)NCc3ccccc3Cl)c(=O)c12`, the inhibition is 31.5%. For `O=c1cc(-c2ccccc2)oc2cc(O)c(O)cc12`, the inhibition is 95.7% (active).

For `O=C1C(Cl)=C(Nc2cccc(Br)c2)C(=O)N1Cc1ccc(Br)cc1`, the inhibition was 61% (active). The result for `O=c1[nH]cnc2c1nnn2-c1ccc(OC(F)(F)F)cc1` reads 49.2%; that for `Cc1cc(C(=O)Nc2nc(C(C)(C)C)cs2)c(C)o1`, 60.2% (active); that for `Cc1ccc(SCCCCN2C(=O)NC(C)(C)C2=O)cc1`, -48.6%. In the case of `O=c1ccc(-c2ccccc2)nn1Cc1cccc(Cl)c1`, the inhibition was 92.4% (active). Consider `CCCc1cc(=O)[nH]c(-n2nc(C)cc2NC(=O)C2CC2)n1`, for which the inhibition is 101% (active).

For the compound `O=C1NC(=O)C(=Cc2cccs2)S1`, the inhibition is 42.2%. In the case of `Cc1ccc(C(=O)Cn2nnc(-c3ccccc3C)n2)c(C)c1`, the inhibition is 90.1% (active).

For `CNS(=O)(=O)c1ccc2c(c1)CCN2C(=O)c1ccc(F)cc1F`, the inhibition is 32%. In the case of `Cc1ccc(S(=O)(=O)CC(=O)Nc2sc3c(c2-c2nc4ccccc4s2)CCN(C)C3)cc1`, the inhibition is -29.9%. The result for `c1ccc(N2CCCC2)c(CNc2nc3ccccc3o2)c1` reads 34.1%; that for `CCOc1ccc(Oc2ccc(NC(C)=O)cc2)cc1`, -0.29%. The result for `COc1cccc(-n2cc(CN(C)Cc3cc4ccccc4[nH]3)cn2)c1` reads 41.5%; that for `CCOC(=O)C1(Cc2ccc(Cl)cc2)CCN(Cc2cccc3nonc23)CC1`, 78.1% (active). The result for `O=C(CN1CCc2ccccc21)NC(=O)NCc1ccccc1` reads 20.7%. Take `CN1CCN(C2Cc3ccccc3Sc3ccc(Cl)cc32)CC1` (centres undefined): the inhibition was 39.5%. With `O=C(NCCC1=CCCCC1)c1c(O)nc2sccn2c1=O` the figure was 83.9% (active); with `Cc1ccsc1/C=C/c1cc(C(F)(F)F)[nH]c(=O)n1`, 36.8%; with `c1ccc(CCNc2nc(-c3ccco3)nc3ccccc23)cc1`, 8.49%. With `COc1ccc(-c2csc(-n3[nH]c(C)c(N=Nc4nccs4)c3=O)n2)cc1`, the inhibition was 98.8% (active).

For `CCc1c(C)nc(-n2nc(C)cc2NC(=O)C23CC4CC(CC(C4)C2)C3)[nH]c1=O`, the inhibition was -26.4%. With `CCOC(=O)C1(CCOc2ccccc2)CCN(Cc2nc(C(C)C)cs2)CC1` the entry was “inactive”; with `CC1(c2ccco2)NC(=S)N(c2ccccc2)N1` (centres undefined), 76.4% (active); with `CC(N=c1ccccn1C(=O)Nc1ccc(Cl)c(Cl)c1)c1ccco1` (centres undefined), -3.96%. The result for `Cc1ccc(OCc2cc(C(=O)NCc3cc4ccccc4[nH]3)no2)cc1C` reads 24.7%. Regarding `O=C(O)c1cc(O)c2c(c1)C(=O)c1cc(O)cc(O)c1C2=O`, the inhibition is 91.8% (active). The result for `Cc1cccn2c(NC(C)(C)CC(C)(C)C)c(-c3cccc(OC(=O)c4cccc5ccccc45)c3)nc12` reads 9.87%. `Cc1cc(C(=O)O)n2nc(-c3ccc(Cl)cc3)cc2n1`: the inhibition is 76.7% (active). `Cc1ccccc1C1CC(N(C(=O)c2ccc(Br)cc2)C2CC2)C1` (centres undefined): the inhibition was 82.4% (active). For the compound `Cc1cc(C)n(C(C)CNS(=O)(=O)c2ccc(Cl)cc2)n1` (centres undefined), the inhibition result was “inactive”.

`COc1cc(NC(=O)c2ccc(C)s2)cc(OC)c1OC`: the inhibition was 6.84%. In the case of `Cc1cc(C)n2nc(SCC(=O)Nc3ccc(C(C)C)cc3)nc2n1`, the inhibition was 84.4% (active). With `CCOc1ccc(NC(=O)c2cncc(Br)c2)cc1F` the figure was 44.8%; with `Cc1cc(OCC2CN(C(=O)c3ccc(C#N)cc3F)CCO2)ccc1Cl` (centres undefined), 5.04%; with `CCCc1cc(C(=O)N2C[C@H]3CC=C(C)C[C@H]3C2)ccn1`, 76% (active). As for `COc1cccc(C(=O)Oc2ccc(C(=O)COC(=O)C3CC(=O)N(C4CCCCC4)C3)cc2)c1` (centres undefined), the inhibition was -11.2%.

Consider `O=C1CCC(C(=O)Nc2ccc(F)c(-n3cccc3)c2)CN1` (centres undefined), for which the inhibition is 68.1% (active). Take `Cc1cc(C)c(C)c(S(=O)(=O)Nc2ccc(F)cc2)c1C`: the inhibition is 31.6%. As for `COc1ccc(CC2CCN(S(=O)(=O)c3ccc(Cl)cc3)CC2)cc1`, the inhibition was 56.9% (active). The result for `CC(Nc1cccc(OC(F)(F)F)c1)C(=O)Nc1cccnc1Cl` (centres undefined) reads -51.8%; that for `CC(C)c1nccc(-c2nccn2CC2(O)CCN(C)CC2)n1`, -4.81%. `CN(CC(O)c1ccccc1F)C(c1ccccc1)c1ccccc1` (centres undefined): the inhibition is -46%. With `CC(C)CSc1nnc(SCC(=O)Nc2ccc(C#N)cc2)s1` the figure was -25.3%. The result for `Ic1ccc(OCCCn2cnc3ccccc32)cc1` reads 70.5% (active); that for `CCCCCCCCCCCCC[N+](C)(C)Cc1ccccc1`, 70.2% (active). As to `CC(C)c1nc(CNc2nccc(CCC(F)(F)F)n2)cs1`, the inhibition is 94.8% (active). For `O=c1cc2c(nn1Cc1ccc(Br)cc1F)CCCC2`, the inhibition was -5.6%.

Take `COCCn1c(O)c(C=NNC(=O)c2cc(Cl)ccc2O)c(=O)[nH]c1=S`: the inhibition was 45.1%. In the case of `CCC(=O)C1=C(c2ccc(Br)cc2)N(C(=O)CC)n2cnnc2S1`, the inhibition is 8.79%. Turning to `Cc1ccc(C#N)cc1NC(=O)c1ccc(C(F)(F)F)cc1`, the inhibition is -17.1%. Take `CC(C)CCNC(=O)CSc1nc2ccccc2o1`: the inhibition is 6.9%. As for `CCc1ccc(Nc2ccc([N+](=O)[O-])c3nonc23)cc1`, the inhibition is 85.6% (active). On to `CC(C)(C)C(=O)COC(=O)CNC(=O)c1ccccc1`, for which the inhibition is 93.8% (active). With `COc1cc(C(=O)Nc2cc(C3CC3)nn2-c2nc(C)c(C)c(=O)[nH]2)cc(OC)c1OC`, the inhibition was 100% (active).

Consider `Fc1ccc(Nc2nnc(-c3ccc(Br)s3)o2)c(F)c1`, for which the inhibition is 87.9% (active). As for `NC(COCc1ccccc1)c1csc(Nc2cc(Oc3ccccc3)ncn2)n1` (centres undefined), the inhibition is 76.8% (active).

Regarding `Cc1nc(SCC(=O)N(C)Cc2ccsc2)c(C(N)=O)c(C)c1C`, the inhibition was -7.74%.
